Measurements from the supplement of paper PMC10646978.
± gives the standard deviation.

Experiments:
Details in all cases: modulator concentration 10 µM
[1] = system: RAW-Dual (murine macrophage reporter line); assay: NF-kB reporter (SEAP) activity fold change vs agonist alone; higher = enhanced NF-kB activity
Procedure, shortened: (§1)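 Compound reached 10 μM final in each well by pin transfer, onto RAW-Dual murine macrophage reporter cells seeded at 50 000 per well in 384-well plates. After 1 hour at 37 °C, the cells were stimulated overnight with a PRR agonist. SEAP in the supernatant was read with QUANTI-Blue at 620 nm absorbance for NF-κB, and Lucia luciferase was read with QUANTI-Luc luminescence for IRF. Each signal was turned into fold change against the mean agonist-only control on the same plate, and two replicate plates were averaged with propagated errors.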

[2] = system: RAW-Dual (murine macrophage reporter line); assay: IRF reporter (Lucia luciferase) activity fold change vs agonist alone; higher = enhanced IRF activity
Procedure, shortened: as §1

[3] = system: RAW-Dual (murine macrophage reporter line); assay: viability score (confluency relative to resting cells, overnight) (fraction); higher = more viable, active = viable (0.7 or more)
Procedure, shortened: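 Compound was added at a final 10 μM to RAW-Dual macrophages in 384-well plates and left overnight. Confluency was imaged with IncuCyte, and two masks were generated in IncuCyte software over all imaged wells. Each viability score is confluency relative to resting cells, and a compound met the cutoff only when both masks were above 70% of resting cells.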

[4] = agonist: CpG ODN 1826 0.5 ug/mL

Structure (SMILES)	NF-kB reporter [1, 4]	NF-kB reporter ([1]; agonist: LPS 0.1 ug/mL)	NF-kB reporter ([1]; agonist: MPLA […])	IRF reporter ([2]; agonist: 3'3'-cGAMP 10 ug/mL)	IRF reporter ([2]; agonist: LPS 0.1 ug/mL)	IRF reporter ([2]; agonist: MPLA […])	viability score [3]
Cc1nc(Nc2ncc(C(=O)Nc3c(C)cccc3Cl)s2)cc(N2CCN(CCO)CC2)n1.O	1.55 ± 0.37	0.307 ± 0.025	0.644 ± 0.041	0.0905 ± 0.0031	0.536 ± 0.063	0.656 ± 0.081	0.492 (inactive)
COC(=O)CNC(c1ccccc1)c1cc(Br)ccc1NC(=O)c1ccccc1Br (centres undefined)	0.826 ± 0.07	0.777 ± 0.041	1.52 ± 0.053	0.632 ± 0.035	1.1 ± 0.14	1.52 ± 0.22	0.988 (active)
CC(=O)N1N=C(c2ccc(N(C)C)cc2)CC1c1ccccc1 (centres undefined)	0.932 ± 0.08	1.04 ± 0.073	1.01 ± 0.047	0.794 ± 0.048	1.01 ± 0.042	1.1 ± 0.072	1 (active)
CCOC(=O)OC(C)OC1=C(C(=O)Nc2ccccn2)N(C)S(=O)(=O)c2ccccc21 (centres undefined)	1.12 ± 0.15	1.28 ± 0.25	0.995 ± 0.056	0.948 ± 0.029	1.37 ± 0.34	1.32 ± 0.12	0.989 (active)
C#Cc1cccc(Nc2ncnc3cc(OCCOC)c(OCCOC)cc23)c1	0.819 ± 0.051	1.1 ± 0.092	0.945 ± 0.05	0.948 ± 0.055	1.05 ± 0.16	1.13 ± 0.3	0.993 (active)
Cc1cc(C(O)CCNC(=O)Nc2ccc(Cl)c(Cl)c2)c(C)o1 (centres undefined)	0.577 ± 0.033	0.87 ± 0.075	0.791 ± 0.072	0.835 ± 0.038	0.974 ± 0.22	0.863 ± 0.31	0.975 (active)
Cl.Cl.OCCN1CCN(CCCN2c3ccccc3Sc3ccc(C(F)(F)F)cc32)CC1	0.972 ± 0.047	0.893 ± 0.073	0.91 ± 0.05	0.895 ± 0.042	1.03 ± 0.15	0.947 ± 0.3	0.677 (inactive)
C=CCn1c(=N)n(CC(O)c2ccco2)c2ccccc21.Cl (centres undefined)	1.15 ± 0.13	0.961 ± 0.1	1.21 ± 0.056	1.07 ± 0.17	1.03 ± 0.043	0.936 ± 0.061	1 (active)
CCN1CCCC1CNC(=O)c1cc(S(N)(=O)=O)ccc1OC (centres undefined)	1.01 ± 0.11	1.06 ± 0.07	0.992 ± 0.052	1.02 ± 0.11	0.982 ± 0.11	0.865 ± 0.068	1 (active)
O=C(CCC(=O)NN=Cc1ccc(O)cc1O)NN=Cc1ccc(O)cc1O	0.934 ± 0.084	1.05 ± 0.067	0.978 ± 0.11	0.944 ± 0.042	1.52 ± 0.18	1.26 ± 0.13	0.994 (active)
O=C(NCCC(CCO)c1ccccc1)c1cccc(Br)c1 (centres undefined)	0.731 ± 0.033	1.03 ± 0.093	0.988 ± 0.053	0.653 ± 0.031	0.927 ± 0.18	0.958 ± 0.35	0.996 (active)
Cc1ccc(C(=O)NC(Oc2ccc3ccccc3c2)C(Br)(Br)Br)cc1 (centres undefined)	0.799 ± 0.045	1.02 ± 0.092	0.86 ± 0.053	0.598 ± 0.047	1.51 ± 0.12	1.27 ± 0.14	0.998 (active)
